From PubChem BioAssay (NCI)
Compounds without any hit were thinned out: in the full panel of roughly 79,000, 15% have a hit. Unmarked numbers belong to inactive results. The source made the active and inactive calls. Rule as the data show it: active = growth inhibition above about 70%; inactive = the rest.

Experiment: NCI Yeast Anticancer Drug Screen. Data for the sgs1 mgt1 strain (AID 161);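 also: 0% = growth of cultures given vehicle only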
Conditions: S. cerevisiae sgs1 mgt1 strain, active compounds read high
Description: Growth inhibition of yeast strains with defined genetic alterations is measured as a screen for potential anti-cancer activity. Selected strains with alterations in DNA damage repair or cell cycle control were exposed to compounds and growth inhibition was measured relative to vehicle treated controls. The strain used in this assay is sgs1 mgt1

[1] = at 5.0 µM (retest, dose inferred, filed as 0.5)
[2] = at 50.0 µM (retest, dose inferred, filed as 5.0)

Row | Compound | growth inhibition [1] | growth inhibition [2] | growth inhibition (at 50.0 µM)
1 | CN(C)C(=O)c1ccc(SC(=S)NCc2ccccc2)cc1 | 3% | 98% (active) | 97.8% (active)
2 | CCCCCCCC1SCC(=O)N1c1nncs1 (configuration not stated) | 0% | 95% (active) | 1.45%
3 | CC(C)CCCCCCCCCCCCC(=O)NCC(=O)NC1C(C)OC(Nc2ncnc3nc[nH]c23)C(O)C1O (configuration not stated) | 43% | 45% | 34.5%
4 | C/C(=N/Nc1ccc([N+](=O)[O-])cc1[N+](=O)[O-])C1=CCC(C(C)(C)C)CC1 (configuration not stated) | -5% | 27% | -7.05%
5 | CN(C)c1c([N+](=O)[O-])cc(N2C(=O)C=CC2=O)cc1[N+](=O)[O-] | 23% | 100% (active) | 93.8% (active)
6 | C[C-](O)O.O/C(=C\[C-](O)c1ccccc1)c1ccccc1.O/C(=C\[C-](O)c1ccccc1)c1ccccc1.[Nd+3] (configuration not stated) | 42% | 42% | 93.3% (active)
7 | Cc1nc(-n2nc(-c3ccccc3)cc2-c2ccccc2)sc1C(/C=C\c1ccc([N+](=O)[O-])cc1)=N/NC(=S)NN | 11% | 91% (active) | 80.7% (active)
8 | O=C1Sc2sc(=S)sc2SC1c1ccccc1 (configuration not stated) | 5% | 98% (active) | 82.2% (active)
9 | Cc1ccc2c(c1)C(=O)N(CC[P+](c1ccccc1)(c1ccccc1)c1ccccc1)C2=O | 74% (active) | 91% (active) | 66.8%
10 | CCc1ccc(-c2ccccc2)cc1 | -1% | -2% | -3.9%
11 | COc1ccc(Cc2ccc(N)cc2)cc1 | -68% | 85% (active) | 89.5% (active)
12 | Cc1ccc(O)c(C(c2cccc(C(c3cc(C)ccc3O)c3cc(C)ccc3O)c2)c2cc(C)ccc2O)c1 | 31% | 97% (active) | 95% (active)
13 | Cc1cc(O)c2c(c1)C(=O)c1c(c(O)cc(O)c1-c1c(O)cc(O)c3c1C(=O)c1cc(C)cc(O)c1C3=O)C2=O | 8% | 64% | 69.8%
14 | Cc1ccc2nc(C[n+]3ccc4ccccc4c3)ccc2c1 | -2% | 47% | 44.4%
